In PubChem BioAssay (NCI):
About 83,000 compounds went through this panel and 20% of them were active in at least one assay; those are over-represented in the sample as a whole.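 Percent growth is the endpoint: 0 to 100 indicates growth inhibition (40 means 60% inhibition), 0 means no net growth, and negative values indicate cell death.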 Calls of active or inactive are those of the source. How the source made its calls: active means growth percent below 10; inactive means the rest.

These compounds were tested on HL-60(TB) leukemia (assay: NCI-60 one-dose screen, 48 h (100 = growth as untreated, 0 = no growth, -100 = all killed)). Conditions: 10 µM unless noted.

Compound | growth
CC(=O)C1C(=O)C(=O)N(c2ccc(Cl)c(Cl)c2)C1=O (stereo not given) | 98.6% (inactive)
CCOC(=O)C1CCN(S(=O)(=O)/N=C2/NC(=O)NC2=C(Cl)Cl)CC1 | -45.9% (active)
Cc1cccc(-c2nnc(SCC(=O)Nc3ncc(Cc4ccccc4)s3)n2N2C(=O)CSC2=S)c1 | 97.8% (inactive)
O=NN(CCCl)C(=O)Nc1ccc(NC(=O)N(CCCl)N=O)cc1 | 94.8% (inactive)
CNC(=O)c1cc(Oc2ccc(NC(=O)c3nc(S(C)(=O)=O)sc3-c3ccc(F)cc3)cc2)ccn1 | 27.2% (inactive)
c1ccc2c(c1)oc1cc3sccc3nc12 | 103% (inactive)
Cc1cccc(NC(=O)Cn2cc(CN3CCN(c4ccnc5cc(Cl)ccc45)CC3)nn2)c1 | 89.1% (inactive)
CCN(CC)CCC(CNc1c(C)cnc2cc(Cl)ccc12)c1ccc(Cl)cc1 (stereo not given) | 52.5% (inactive)
CCOC(=O)CC1C(COC(=O)NC)OC(n2cnc3c(NC(=O)Nc4ccccc4)ncnc32)C1O[Si](C)(C)C(C)(C)C (stereo not given) | 23.5% (inactive)
COc1ccc2cn3c4ccc(O)cc4[nH]c(=O)c3c2c1 | -7.42% (active)
CC1COCC(C)N1C1=C(Cl)C(=O)c2ccccc2C1=O (stereo not given) | -19.5% (active)
NC(=O)CC1(O)C=C(Br)C(=O)C(Br)=C1 | -27.9% (active)
Nc1nnc2cc(Cl)ccc2n1 | 145% (inactive)
CC(=O)OCCc1ccccc1 | 92% (inactive)
COc1ccc(OC)c(C(=O)c2oc3ccc(Br)cc3c2N)c1 | -10.2% (active)
CCCCN(CCCC)C(=N)c1ccnc2ccccc12 | 64.8% (inactive)
O=C1/C(=C/c2ccc(O)cc2)COc2ccc(-c3ccccc3)cc21 | -51% (active)
O=[N+]([O-])c1ccc(Cl)c(-c2cc(CCCCO)on2)c1 | 90.7% (inactive)
COC12C=C/C(=C(/C(=O)OCCSc3ccnn3C)C(=O)CCCCCCCCC3(OC)C=C/C(=C(/C(=O)OCCSc4ccnn4C)C(=O)CCCCCCCC1)O3)O2 | -6.91% (active)
O=C(Nc1cccc(-n2cc(-c3ccncc3)c(-c3ccc(Cl)c(O)c3)n2)c1)c1ccc(N2CCOCC2)c(C(F)(F)F)c1 | 51.6% (inactive)

Compound | growth
CSc1nc(Nc2cccc(NC(=O)CCl)c2)c(C#N)c(-c2cccc([N+](=O)[O-])c2)n1 | 30.3% (inactive)
O=C(Cn1c[n+](CC(=O)c2ccc(-c3ccccc3)cc2)c2ccccc21)Nc1cccc2cccnc12 | -37.2% (active)
O=C(COc1ccc(/C=C2\Cc3ccc(Cl)cc3C2=O)cc1)Nc1nccs1 | 67.3% (inactive)
COc1cc(/C=N/OC(=O)Nc2ccccc2)cc(OC)c1OC | 99.2% (inactive)
O=C(O)Cc1ccc(Cl)cc1 | 22.4% (inactive)
CC(C)C[C@H](NC(=O)[C@H](Cc1cccc2ccccc12)NS(=O)(=O)c1cccc2cccnc12)B(O)O | -17.2% (active)
CCOC(=O)Nc1cc(-c2ccc(C)c(NS(C)(=O)=O)c2)nn2c(C)nnc12 | 10.8% (inactive)
N#Cc1c(-c2ccccc2)nc(SCC(=O)N2CCN(c3ccccc3)CC2)[nH]c1=O | 62.5% (inactive)
CCOC(=O)/C=C1\S/C(=N\Nc2cc(=O)[nH]c3ccc(OC)cc23)N(c2ccccc2)C1=O | 96.1% (inactive)
COc1cc2ncnc(-n3ncc4cc(NC(=O)Nc5ccc(Cl)c(C)c5)ccc43)c2cc1OC | 114% (inactive)
CCn1c(-c2nonc2Nc2ccc(OC)cc2)nc2ccccc21 | 128% (inactive)
CCCCCCCCNc1cc2c3c(c1)CCCN3CCC2 | -3.66% (active)
O=Nc1c(-c2c(O)[nH]c3ncccc23)[nH]c2ccccc12 | 125% (inactive)
Fc1ccc(Nc2nnc(-c3ccc(Cl)cc3)o2)cc1 | 91.4% (inactive)
C=CCOC(=O)C1=C(C)N(CC)C(=O)NC1c1c(Cl)n(C)c2ccccc12 (stereo not given) | 99.2% (inactive)
CC(=O)Nc1ccc(S(=O)(=O)NC2CCCCC2)cc1 | 96% (inactive)
CCCCC1=C(Br)C(=O)c2nc(C)ccc2C1=O | 77% (inactive)
Nc1ncccc1O | 51.6% (inactive)
N#CC1(O)CCCCC1 | 104% (inactive)
O=C1CCC(N2C(=O)c3cccc(NCCCCCCOc4ccc(Nc5nccc(Nc6ccccc6)n5)cc4)c3C2=O)C(=O)N1 (stereo not given) | 87.2% (inactive)
